According to PubChem BioAssay:
A number with no mark means an inactive call. For part of these data: Measured potencies and affinities stand elsewhere. The source made the active and inactive calls. Unless noted, the rule behind the calls is not given here.

Legend:
[1] = antimalarial activity against Dd2 strain (AID 2302;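 active = growth inhibition above 50% at the single 2 µM test dose, taken to imply half-maximal potency below 2 µM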;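 note: 0% = DMSO untreated growth and 100% = chloroquine plus artemisinin killed control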); details: P. falciparum Dd2 in RBCs, LDH growth readout, 72 h; at 2 µM; active compounds read high
[2] = human hepatoma cell viability loss – ATP luminescence, cytotoxicity control for P. falciparum antimalarial project, primary screen (AID 2303;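 active = inhibition above 50%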;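 note: 0% = DMSO wells and 100% = digitonin-killed cells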); details: HepG2 viability, 24-48 h, at 10 µM, active compounds read high
[3] = target: L-lactate dehydrogenase (Plasmodium falciparum (isolate CDC / Honduras)) (UniProt Q27743); test: PfLDH activity inhibition – cell lysate, 3D7 strain, counter-screen for P. falciparum growth inhibition project (AID 2304);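 note: 0% = vehicle and 100% = reference inhibitor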; details: P. falciparum 3D7 crude extract, LDH APAD/NBT absorbance; at 2 µM; active compounds read high
Sequence of L-lactate dehydrogenase (Plasmodium falciparum (isolate CDC / Honduras)) (Q27743 whole entry, looked up): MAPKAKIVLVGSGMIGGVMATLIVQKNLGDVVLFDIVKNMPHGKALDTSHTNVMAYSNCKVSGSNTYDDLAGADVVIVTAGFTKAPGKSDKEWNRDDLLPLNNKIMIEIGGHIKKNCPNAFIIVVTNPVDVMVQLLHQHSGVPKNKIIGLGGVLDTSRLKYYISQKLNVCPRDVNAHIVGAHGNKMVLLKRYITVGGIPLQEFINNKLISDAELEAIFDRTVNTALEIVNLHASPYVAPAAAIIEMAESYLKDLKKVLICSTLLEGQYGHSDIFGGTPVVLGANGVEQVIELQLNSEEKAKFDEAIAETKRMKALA

[4] = inhibition of 3D7 malaria parasite growth – strain 3D7 (AID 2306);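 note: 0% = DMSO wells and 100% = chloroquine plus artemisinin control wells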; details: P. falciparum 3D7 erythrocytic growth, LDH absorbance, 72 h; at 2 µM; active compounds read high
[5] = target: Calcium-dependent protein kinase 1 (Plasmodium falciparum (isolate 3D7)) (UniProt P62344); test: PfCDPK1 kinase inhibitors, biochemical, TCAMS library (AID 1159585; cut-off not given, nearly all actives have IC50 up to about 0.98 µM;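 note: inhibitors leave more ATP so luminescence rises with inhibition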); details: recombinant PfCDPK1, Kinase-Glo ATP depletion luminescence
Sequence of Calcium-dependent protein kinase 1 (Plasmodium falciparum (isolate 3D7)) (P62344 whole entry, looked up): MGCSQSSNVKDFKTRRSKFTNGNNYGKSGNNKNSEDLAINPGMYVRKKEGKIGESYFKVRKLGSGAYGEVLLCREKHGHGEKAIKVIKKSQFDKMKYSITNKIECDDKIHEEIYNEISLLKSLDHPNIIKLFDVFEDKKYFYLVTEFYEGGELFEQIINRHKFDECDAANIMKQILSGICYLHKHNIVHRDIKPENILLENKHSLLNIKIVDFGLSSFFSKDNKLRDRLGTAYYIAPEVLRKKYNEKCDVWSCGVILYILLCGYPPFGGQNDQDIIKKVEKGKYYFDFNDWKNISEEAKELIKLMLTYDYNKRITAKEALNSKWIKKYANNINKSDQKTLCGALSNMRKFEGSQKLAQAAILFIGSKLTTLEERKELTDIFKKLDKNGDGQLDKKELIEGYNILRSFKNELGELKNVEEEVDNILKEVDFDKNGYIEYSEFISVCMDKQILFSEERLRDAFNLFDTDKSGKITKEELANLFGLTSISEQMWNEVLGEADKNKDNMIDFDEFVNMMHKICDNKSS

[6] = target: Plasmodium falciparum protein kinase 6 (PK6, PF3D7_1337100) (UniProt Q8IDW1); test: PfPK6 kinase inhibitors, biochemical, TCAMS library (AID 1159586); details: recombinant PfPK6, Kinase-Glo ATP depletion luminescence
Sequence of Plasmodium falciparum protein kinase 6 (PK6, PF3D7_1337100) (Q8IDW1 1-305): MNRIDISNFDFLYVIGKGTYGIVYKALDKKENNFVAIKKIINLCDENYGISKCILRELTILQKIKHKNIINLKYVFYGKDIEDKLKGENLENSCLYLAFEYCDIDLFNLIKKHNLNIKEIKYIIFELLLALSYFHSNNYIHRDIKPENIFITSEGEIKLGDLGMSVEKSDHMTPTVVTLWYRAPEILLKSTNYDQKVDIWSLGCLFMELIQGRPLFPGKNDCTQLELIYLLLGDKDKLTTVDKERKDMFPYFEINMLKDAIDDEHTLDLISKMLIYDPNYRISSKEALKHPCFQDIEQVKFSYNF

[7] = target: Protein kinase 7 (PK7), Plasmodium falciparum 3D7 (PF3D7_0213400) (UniProt Q7YTF7); test: inhibition of Plasmodium PK7 catalytic activity – biochemical, TCAMS antimalarial set, Kinase-Glo luminescence (AID 1159587); details: recombinant PfPK7, Kinase-Glo ATP depletion luminescence
Sequence of Protein kinase 7 (PK7), Plasmodium falciparum 3D7 (PF3D7_0213400) (Q7YTF7 1-343): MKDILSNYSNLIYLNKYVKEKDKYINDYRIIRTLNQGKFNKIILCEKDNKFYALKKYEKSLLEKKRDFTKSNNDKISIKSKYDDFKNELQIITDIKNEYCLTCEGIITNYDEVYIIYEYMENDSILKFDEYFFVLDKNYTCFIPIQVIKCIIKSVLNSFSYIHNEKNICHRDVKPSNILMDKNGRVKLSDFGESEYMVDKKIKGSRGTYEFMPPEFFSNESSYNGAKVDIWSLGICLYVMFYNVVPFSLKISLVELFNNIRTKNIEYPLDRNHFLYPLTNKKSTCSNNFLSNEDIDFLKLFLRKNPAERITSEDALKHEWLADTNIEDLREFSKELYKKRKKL

[8] = target: Calcium-dependent protein kinase 4 (Plasmodium falciparum (isolate 3D7)) (UniProt Q8IBS5); test: PfCDPK4 kinase inhibitors, biochemical, TCAMS library (AID 1159588; cut-off not given, nearly all actives have IC50 up to about 0.91 µM); details: recombinant PfCDPK4, Kinase-Glo ATP depletion luminescence
Sequence of Calcium-dependent protein kinase 4 (Plasmodium falciparum (isolate 3D7)) (Q8IBS5 whole entry, looked up): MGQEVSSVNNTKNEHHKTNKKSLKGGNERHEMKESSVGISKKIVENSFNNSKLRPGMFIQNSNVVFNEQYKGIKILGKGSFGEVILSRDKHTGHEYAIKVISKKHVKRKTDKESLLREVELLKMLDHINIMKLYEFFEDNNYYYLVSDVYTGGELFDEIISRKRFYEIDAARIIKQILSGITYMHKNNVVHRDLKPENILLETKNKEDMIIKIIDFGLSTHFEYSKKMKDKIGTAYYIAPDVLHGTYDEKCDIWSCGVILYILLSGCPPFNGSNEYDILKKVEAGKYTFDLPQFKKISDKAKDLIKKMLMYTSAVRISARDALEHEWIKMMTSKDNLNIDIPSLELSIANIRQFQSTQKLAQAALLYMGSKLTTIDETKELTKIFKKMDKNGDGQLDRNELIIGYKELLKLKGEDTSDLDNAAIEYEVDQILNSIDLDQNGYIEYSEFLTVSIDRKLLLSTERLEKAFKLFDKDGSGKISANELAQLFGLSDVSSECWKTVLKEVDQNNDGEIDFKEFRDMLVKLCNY

Structure (SMILES)	growth inhibition [1]	inhibition [2]	inhibition [3] [%]	growth inhibition [4]	outcome [5]	outcome [6]	outcome [7]	outcome [8]
COc1ccc(CN2CCN(CCOC(c3ccc(F)cc3)c3ccc(F)cc3)CC2)c(O)c1	97% (active)	6%	-6	97% (active)	inactive	inactive	inactive	inactive
COc1cc(C=CC(=O)NC2CCC(CN3CCC(c4c[nH]c5ccccc45)CC3)CC2)cc(OC)c1 (configuration not stated)	90% (active)	38%	-9	101% (active)	inactive	inactive	inactive	inactive
CC(Cc1ccc(S(=O)(=O)N(C(C)C)C(C)C)cc1)NCC(O)c1cccc(C(F)(F)F)c1 (configuration not stated)	93% (active)	21%	4	96% (active)	inactive	inactive	inactive	inactive
CCN1CC[C@]2(c3cccc(OC)c3)Cc3nc4ccccc4c(-c4ccccc4)c3C[C@H]2C1	98% (active)	0%	-4	99% (active)	inactive	inactive	inactive	inactive
CC[C@H]1CN2CCc3cc(OC)c(OC)cc3[C@@H]2C[C@@H]1C[C@H]1NCCc2c1cc(OC)c(O)c2I	101% (active)	54% (active)	-4	101% (active)	inactive	inactive	inactive	inactive
O=C(NC1CCC(CN2CCC(c3c[nH]c4ccccc34)CC2)CC1)c1cc(-c2cccc(Cl)c2)n(-c2ccc(Cl)cc2Cl)n1 (configuration not stated)	25%	53% (active)	-5	81% (active)	inactive	inactive	inactive	inactive
O=[N+]([O-])c1ccc(Oc2c(Cl)cc(S(=O)(=O)N3CCC(CN4CCC(c5c[nH]c6ccccc56)CC4)CC3)cc2Cl)c(Cl)c1	83% (active)	43%	-1	100% (active)	inactive	inactive	inactive	inactive
COCCSc1ccc(CC(C)NCC(O)c2cccc(Cl)c2)cc1 (configuration not stated)	73% (active)	2%	-1	97% (active)	inactive	inactive	inactive	inactive
CC[C@H]1CN2CC[C@@H]1C[C@H]2[C@H](O)c1cc(-c2ccc(F)cc2)nc2ccc(O)cc12	99% (active)	25%	-2	99% (active)	inactive	inactive	inactive	inactive
COc1ccc(CCNCc2ccc3nc(N)c(C)cc3c2)cc1	15%	-1%	3	100% (active)	inactive	inactive	inactive	inactive
O=C(Nc1ccc(Oc2ccccc2)cc1)NC1CCC(CN2CCC(c3c[nH]c4ccccc34)CC2)CC1 (configuration not stated)	97% (active)	55% (active)	4	101% (active)	inactive	inactive	inactive	inactive
CC[C@H]1CN2CC[C@@H]1C[C@H]2[C@H](O)c1cc(-c2cccnc2)nc2ccc(OC)cc12	99% (active)	20%	3	99% (active)	inactive	inactive	inactive	inactive
C=C[C@@H]1CN2CC[C@H]1C[C@H]2[C@H](O)c1cc(-c2ccc(Cl)cc2)nc2ccc(OC)cc12	98% (active)	38%	0	99% (active)	inactive	inactive	inactive	inactive
CCCCCc1cc(O)c2c3c(c(=O)oc2c1)CN(C)CC3	99% (active)	4%	4	101% (active)	inactive	inactive	inactive	inactive
O=C(CC1CCCC1)N(CC1CCN(Cc2ccc(C(F)(F)F)cc2)CC1)c1ccc(N2CCOCC2)c(F)c1	97% (active)	10%	-1	92% (active)	inactive	inactive	inactive	inactive
CC(=O)Nc1ccc(OCCN(CC(C)C)c2ccc(C#N)c(C(F)(F)F)c2)c(Cl)c1	94% (active)	13%	2	94% (active)	inactive	inactive	inactive	inactive
CCCc1cc([C@@H](O)[C@@H]2C[C@@H]3CCN2C[C@@H]3CC)c2ccccc2n1	57% (active)	9%	2	100% (active)	inactive	inactive	inactive	inactive
COCC(=O)N(Cc1cccc(-c2ccc(CNCCc3ccccc3)cc2)c1)C1CCN(Cc2ccccc2)CC1	45%	44%	4	93% (active)	inactive	inactive	inactive	inactive
Cc1ccc(CC(C)NCC(O)c2cccc(C(F)(F)F)c2)cc1F (configuration not stated)	91% (active)	15%	3	97% (active)	inactive	inactive	inactive	inactive
O=C(NCCC1CCN(CCc2c[nH]c3ccccc23)CC1)Nc1ccc(Cl)c(Cl)c1	5%	18%	-2	101% (active)	inactive	inactive	inactive	inactive

Structure (SMILES)	growth inhibition [1]	inhibition [2]	inhibition [3] [%]	growth inhibition [4]	outcome [5]	outcome [6]	outcome [7]	outcome [8]
O=C(NC1CCC(N2CCC3(CC2)C(=O)NCN3c2ccccc2)CC1)c1cc2ccccc2[nH]1 (configuration not stated)	40%	-2%	1	98% (active)	inactive	inactive	inactive	inactive
COc1ccc(O)c(CN2CCN(c3cc(C)ccc3C)CC2)c1	86% (active)	7%	2	90% (active)	inactive	inactive	inactive	inactive
COCCNCc1ccc(-c2ccc(CN(C(=O)Nc3ccccc3)C3CCN(Cc4ccccc4)CC3)cc2)cc1	39%	16%	-5	98% (active)	inactive	inactive	inactive	inactive
CC(Cc1ccc(SC(C)C)cc1)NCC(O)c1cccc(Cl)c1 (configuration not stated)	97% (active)	5%	-3	99% (active)	inactive	inactive	inactive	inactive
COc1coc(C(=O)NC2CCN(CC3(c4ccc(Cl)cc4)CCC3)CC2)c1OC	96% (active)	2%	-3	96% (active)	inactive	inactive	inactive	inactive
CC(Cc1ccc(NC(=O)[C@H](C)NCCc2cccc(Cl)c2)cc1)NCCc1cccc(Cl)c1 (some centres not stated)	54% (active)	99% (active)	2	100% (active)	inactive	inactive	inactive	inactive
CC(C)CNCc1cccc(-c2ccc(CN(C(=O)Nc3ccccc3)C3CCN(Cc4ccccc4)CC3)cc2)c1	61% (active)	41%	-2	101% (active)	inactive	inactive	inactive	inactive
COc1cc(CC(C)NCC(O)c2cccc(C(F)(F)F)c2)ccc1OCc1ccccc1 (configuration not stated)	71% (active)	2%	2	93% (active)	inactive	inactive	inactive	inactive
COc1ccc(C(=O)[C@H]2C[C@@H]2CN2CC=C(c3c[nH]c4cccc(Br)c34)CC2)cc1	67% (active)	32%	-3	88% (active)	inactive	inactive	inactive	inactive
NCc1cccc(-c2cccc(CN(C(=O)Nc3ccccc3)C3CCN(Cc4ccccc4)CC3)c2)c1	8%	3%	-2	99% (active)	inactive	inactive	inactive	inactive
NCC(=O)c1cc2c(cc1N)OCCO2	42%	64% (active)	0	89% (active)	inactive	inactive	inactive	inactive
COc1cc(CN2CCN(c3ccnc(N(C)C4CCN(C)CC4)n3)CC2)cc(Cl)c1O	63% (active)	11%	-5	94% (active)	inactive	inactive	inactive	inactive
NC(=O)CN1CC=C(c2c[nH]c3ccc(Br)cc23)CC1	0%	30%	-12	83% (active)	inactive	inactive	inactive	inactive
O=C1Nc2cccc3c2C1(CCCCCN1CC=C(c2c[nH]c4ccccc24)CC1)CCC3 (configuration not stated)	89% (active)	2%	3	94% (active)	inactive	inactive	inactive	inactive
COc1ccc(C(=O)[C@H]2C[C@@H]2CN2CC=C(c3c[nH]c4ccccc34)CC2)cc1	89% (active)	12%	1	95% (active)	inactive	inactive	inactive	inactive
O=C(Nc1ccc(Cl)c(Cl)c1)N1CCC(CN2CCC(c3c[nH]c4ccccc34)CC2)CC1	69% (active)	46%	-2	100% (active)	inactive	inactive	inactive	inactive
CC[C@H]1CN2CC[C@H]1C[C@@H]2[C@@H](O)c1ccnc2ccccc12	20%	10%	-4	98% (active)	inactive	inactive	inactive	inactive
Cc1c(C)c2c(c(C)c1O)CC[C@](C)(C(=O)N1CCC(CN3CCC(c4c[nH]c5ccccc45)CC3)CC1)O2	98% (active)	29%	2	101% (active)	inactive	inactive	inactive	inactive
CC[C@@]1(O)C(=O)OCc2c1cc1n(c2=O)Cc2c-1nc1cc3c(cc1c2CN1CCOCC1)OCO3	80% (active)	81% (active)	4	89% (active)	inactive	inactive	inactive	inactive
